Measured values taken from PubChem BioAssay (Tox21).
Several values for one entry are separate records, joined by “and”; a condition that tells them apart may be missing. Identical values can stand only once. Records with an inconclusive call do not appear. Entries that show only a call come without a potency. More than one record can exist for a structure, and the calls need not agree. Activity calls are given as the source filed them. Unless noted, calls follow the shape of the dose curve; as a rule, active = well fitted curve in the direction sought with a large enough effect in the repeat runs; inconclusive = weak or mixed curves; inactive = no such curve, though single readings can be large; an effect the other way counts as inactive or inconclusive.

Assays:
[1] = Caspase-3/7 induction in HepG2 cells by small molecules, qHTS assay (AID 1346978); also: nearly all actives have a fitted effect of over 15% in size; also: potency is read from the fitted curve at half-maximal effect
Summary of the method: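 Caspase-3/7 induction was measured by Caspase-Glo 3/7 luminescence (30 min, room temperature) after a 17 hr compound exposure of wild-type HepG2 cells seeded at 2,000 per well and pre-incubated 5 hr.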

[2] = Caspase-3/7 induction in CHO-K1 cells by small molecules, qHTS cell viability counter screen (AID 1346979); also: nearly all actives have a fitted effect of over 35% in size; also: potency is read from the fitted curve at half-maximal effect
Summary of the method: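 To flag cytotoxic compounds, treated CHO-K1 wild-type cells were given CellTiter-Fluor at 16hr and read fluorescently after 1hr at 37C; the caspase-3/7 luminescence was measured in these same wells.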

[3] = Caspase-3/7 induction in CHO-K1 cells by small molecules, qHTS assay (AID 1346980); also: nearly all actives have a fitted effect of over 15% in size; also: potency is read from the fitted curve at half-maximal effect
Summary of the method: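 Luminescent Caspase-Glo 3/7 read (30min, room temperature) quantified apoptosis induction. Cells were wild-type CHO-K1, treated with compound for 17hr at 37 C and 5% CO2.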

[4] = Caspase-3/7 induction in HepG2 cells by small molecules, qHTS cell viability counter screen (AID 1346981); also: nearly all actives have a fitted effect of over 30% in size; also: potency is read from the fitted curve at half-maximal effect; as to activity change, negative = cytotoxicity: series mostly up to about 92 µM
Summary of the method: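 Multiplexed with the caspase-3/7 assay: HepG2 cells, 16 hr compound treatment, CellTiter-Fluor viability detection by fluorescence.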

[5] = target: Nuclear receptor subfamily 1 group I member 2 (Homo sapiens) (UniProt O75469); assay: Human pregnane X receptor (PXR) small molecule agonists, qHTS assay (AID 1346982); also: nearly all actives have a fitted effect of over 35% in size; also: potency is read from the fitted curve at half-maximal effect
Summary of the method: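 We seeded PXR-Luc HepG2 cells in assay medium containing 5% charcoal-stripped FBS, added compounds 5 hr later, incubated 24 hr, and read luminescence with ONE-Glo reagent.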

[6] = target: Acetylcholinesterase (Homo sapiens) (UniProt P22303); assay: Acetylcholinesterase (AChE) small molecule antagonists: colormetric cell-based qHTS assay (AID 1347395; calls by dose curve; also: nearly all actives have a fitted effect of over 30% in size)
Summary of the method: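 Neuroblastoma line SH-SY5Y supplied the enzyme; cells were preincubated with compound for 30 min at 37 C and 5% CO2. Acetylthiocholine with DTNB was then added for 90 min at 37 C, and thiocholine was measured by colour.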

[7] = target: Acetylcholinesterase (Homo sapiens) (UniProt P22303); assay: Acetylcholinesterase (AChE) small molecule antagonists: enzyme-based qHTS assay (AID 1347397; calls by dose curve; also: nearly all actives have a fitted effect of over 55% in size); settings: Potency: AChE enzyme activity inhibition
Summary of the method: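 Absorbance-based detection of thiocholine with DTNB served as the read-out. Recombinant human AChE was exposed to compound for 30 min at RT before a 10 min RT incubation with acetylthiocholine.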

[8] = target: Nuclear receptor subfamily 1 group I member 2 (Homo sapiens) (UniProt O75469); assay: CYP3A4 induction through human pregnane X receptor (PXR) by small molecules, qHTS assay (AID 1346984); also: nearly all actives have a fitted effect of over 40% in size
Summary of the method: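 qHTS, concentration-response format: HepG2 DPX-2 line, PXR/CYP3A4-luc. Exposure 24 h, 37C. Substrate Luciferin-IPA 3uM final, 3 h. Detection One-Glo, 30 min RT.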

[9] = target: Nuclear receptor subfamily 1 group I member 2 (Homo sapiens) (UniProt O75469); assay: Human pregnane X receptor (PXR) activation by small molecules, qHTS assay (AID 1346985); also: nearly all actives have a fitted effect of over 40% in size
Summary of the method: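 DPX-2 cells (HepG2 co-transfected with a PXR response element and a CYP3A4-promoter luciferase construct) were seeded at 2,000 per well, rested 5 hr at 37C, then exposed to DMSO-dissolved compounds for 24 hr. Activation was read as luciferase luminescence.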

Sequence of Acetylcholinesterase (Homo sapiens) (P22303 whole entry, looked up): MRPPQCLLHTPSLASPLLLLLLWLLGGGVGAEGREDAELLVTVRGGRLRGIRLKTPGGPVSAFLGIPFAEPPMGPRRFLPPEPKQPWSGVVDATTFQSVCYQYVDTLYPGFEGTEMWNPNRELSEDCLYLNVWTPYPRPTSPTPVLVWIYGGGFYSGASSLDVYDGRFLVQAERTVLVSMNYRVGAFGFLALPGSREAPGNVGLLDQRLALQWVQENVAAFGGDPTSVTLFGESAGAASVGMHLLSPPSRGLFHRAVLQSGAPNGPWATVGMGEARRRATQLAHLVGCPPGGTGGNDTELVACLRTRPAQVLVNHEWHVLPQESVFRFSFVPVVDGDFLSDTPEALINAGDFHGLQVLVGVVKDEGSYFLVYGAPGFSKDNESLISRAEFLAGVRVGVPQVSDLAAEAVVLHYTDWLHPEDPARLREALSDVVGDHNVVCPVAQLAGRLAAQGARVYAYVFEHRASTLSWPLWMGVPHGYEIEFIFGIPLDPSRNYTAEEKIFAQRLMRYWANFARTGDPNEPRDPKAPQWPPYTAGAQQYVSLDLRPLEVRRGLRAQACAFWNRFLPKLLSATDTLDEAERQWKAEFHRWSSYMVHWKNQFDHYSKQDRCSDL
Sequence of Nuclear receptor subfamily 1 group I member 2 (Homo sapiens) (O75469 whole entry, looked up): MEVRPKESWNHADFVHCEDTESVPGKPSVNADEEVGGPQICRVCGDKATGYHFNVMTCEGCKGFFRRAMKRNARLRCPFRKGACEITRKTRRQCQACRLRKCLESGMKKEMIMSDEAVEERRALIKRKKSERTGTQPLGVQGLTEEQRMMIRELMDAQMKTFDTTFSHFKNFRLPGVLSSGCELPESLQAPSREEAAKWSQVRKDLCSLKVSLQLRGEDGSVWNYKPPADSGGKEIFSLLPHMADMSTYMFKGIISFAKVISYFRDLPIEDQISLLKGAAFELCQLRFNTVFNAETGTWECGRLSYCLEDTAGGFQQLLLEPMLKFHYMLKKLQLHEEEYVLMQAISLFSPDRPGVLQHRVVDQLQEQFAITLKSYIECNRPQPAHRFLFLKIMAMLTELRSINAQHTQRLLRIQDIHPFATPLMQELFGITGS

COC12CC[C@@]3(C[C@@H]1C(C)(O)C(C)(C)C)[C@H]1Cc4ccc(O)c5c4[C@@]3(CCN1CC1CC1)[C@H]2O5 (some centres not stated)
Potency [1]: 60.7 µM (active)
Potency [2]: 43 µM (active)
Potency [3]: 48.2 µM (active)
Potency [4]: 68.1 µM (active)
Potency [5]: 3.04 µM (active)
Potency [6]: inactive
Potency [7]: inactive

N#Cc1ccccc1Cl
Potency [1]: inactive
Potency [2]: inactive
Potency [3]: inactive
Potency [4]: inactive
Potency [5]: inactive
Potency [6]: inactive
Potency [7]: inactive

CC(=[OH+])/C=C(/C)[O-].CC(=[OH+])/C=C(\C)[O-].CC(=[OH+])/C=C(\C)[O-].[Fe]
Potency [1]: inactive
Potency [2]: inactive
Potency [3]: inactive
Potency [4]: inactive
Potency [5]: inactive
Potency [6]: inactive
Potency [7]: inactive

ClCCN1CCOCC1
Potency [1]: inactive
Potency [2]: inactive
Potency [3]: inactive
Potency [4]: inactive
Potency [5]: inactive
Potency [6]: inactive
Potency [7]: inactive

CCCCCCCCCCCCCCCC[n+]1ccccc1
Potency [1]: inactive
Potency [2]: 25.5 µM (active) [middle of 4 runs]
Potency [3]: inactive
Potency [4]: 63.9 µM (active) and 61.1 µM (active) and 26.9 µM (active)
Potency [5]: 10.1 µM (active) and inactive and 12 µM (active)
Potency [8]: inactive
Potency [9]: inactive

CN(C)C(=S)[S-].CN(C)C(=S)[S-].[Cu+2]
caspase activation [1]: -18.7% [at 19 µM] (inactive)
Potency [2]: 1.67 µM (active)
caspase-3/7 activation [3]: -5.91% [at 19 µM] (inactive)
Potency [4]: 7.45 µM (active)

NNC(=O)c1ccccc1
Potency [1]: inactive
Potency [2]: inactive
Potency [3]: inactive
Potency [4]: inactive
Potency [5]: 31.5 µM (active)
Potency [6]: inactive
Potency [7]: inactive

CC(=O)[O-].CC(=O)[O-].O.O.[Cd+2]
Potency [1]: inactive
Potency [2]: 1.7 µM (active)
Potency [3]: inactive
Potency [4]: 67.6 µM (active)

Brc1c(Br)c(Br)c(Oc2c(Br)c(Br)c(Br)c(Br)c2Br)c(Br)c1Br
caspase activation [1]: -0.566% [at 19 µM] (inactive)
activity change, negative = cytotoxicity [2]: -1.81% [at 19 µM] (inactive)
caspase-3/7 activation [3]: 3.41% [at 19 µM] (inactive)
activity change, negative = cytotoxicity [4]: 0.358% [at 19 µM] (inactive)
activation [5]: -0.0764% [at 19 µM] (inactive)
activity, negative = inhibition [6]: 0.803% [at 23.6 µM] (inactive)
activity change, negative = inhibition [7]: -1.63% [at 23.6 µM] (inactive)

N#CCCC(Br)(C#N)CBr (configuration not stated)
Potency [1]: inactive
Potency [2]: 30.6 µM (active)
Potency [3]: inactive

CN(C)[C@@H]1C(=O)C(C(N)=O)=C(O)[C@@]2(O)C(=O)C3=C(O)c4c(O)ccc(Cl)c4[C@@](C)(O)[C@H]3C[C@@H]12
Potency [1]: inactive
Potency [2]: 27.9 µM (active)
Potency [3]: inactive

CC(C)C(=O)Cl
Potency [1]: inactive
Potency [2]: inactive
Potency [3]: inactive
Potency [4]: inactive
Potency [5]: inactive
Potency [6]: inactive
Potency [7]: inactive

N#Cc1ccc(O)cc1
Potency [1]: inactive
Potency [2]: inactive
Potency [3]: inactive
Potency [4]: inactive
Potency [5]: inactive
Potency [6]: inactive
Potency [7]: inactive
